The nature of experiment [1]: qHTS assay to identify aromatase inhibitors - cell viability counter screen (AID 743084).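 Further: cells stimulated with testosterone during compound exposure; nearly all actives have a fitted effect of over 55% in size.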 Further: potency means the concentration at half of the fitted maximal effect.
The target of experiment [2] is Aryl hydrocarbon receptor (Homo sapiens) (UniProt P35869). Briefly: qHTS assay to identify small molecule that activate the aryl hydrocarbon receptor (AhR) signaling pathway (AID 743085). Further: nearly all actives have a fitted effect of over 15% in size. Further: potency means the concentration at half of the fitted maximal effect.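 On activation: HG2L7.5c1 human HepG2 liver cells with stably integrated DRE-driven firefly reporter; series mostly up to about 70 µM.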 The method in brief:
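Stably transfected human liver carcinoma cells (HG2L7.5c1; 20 DRE-firefly luciferase) were incubated 5 h, dosed, and kept 24 h at 37C. Agonism was scored from increased luciferase luminescence.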

Experiment [3] can be described thus: qHTS assay to identify small molecule antagonists of the peroxisome proliferator-activated receptor gamma (PPARg) signaling pathway - cell viability counter screen (AID 743194). Further: nearly all actives have a fitted effect of over 55% in size. Further: potency means the concentration at half of the fitted maximal effect. The following applies: Potency: co-treated with 50 nM rosiglitazone unless noted. In short, it runs like this:
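PPARg-UAS-bla HEK293H cells were plated, rested 5 h at 37 C, then treated with compounds plus rosiglitazone (50 nM final) for 17 h at 37 C; viability was then read by CellTiter-Glo luminescence after 30 min at room temperature.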

Experiment [4] in a line: qHTS assay for small molecule agonists of the antioxidant response element (ARE) signaling pathway - cell viability counter screen (AID 743203; calls by dose curve; further: nearly all actives have a fitted effect of over 55% in size; further: potency means the concentration at half of the fitted maximal effect). In short, it runs like this: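 Viability counter screen: stably transfected ARE-bla HepG2 line, 16 hrs compound exposure at 37C/5% CO2, ATP-based CellTiter-Glo luminescence measured in the reporter wells.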
Experiment [5] is described as follows: qHTS assay for small molecule activators of the heat shock response signaling pathway - cell viability counter screen (AID 743209). Further: nearly all actives have a fitted effect of over 50% in size. Further: potency means the concentration at half of the fitted maximal effect. In short, it runs like this: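 Viability of HSE-bla HeLa cells is measured with CellTiter-Glo in the wells already used for the reporter read. Compound exposure lasts 5 h at 37 C, and luminescence is read after 30 min at room temperature.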

Experiment [6] is described as follows: qHTS assay to identify small molecule that activate the aryl hydrocarbon receptor (AhR) signaling pathway - cell viability counter screen (AID 743086).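 Further: HepG2 liver cells carrying the AhR DRE luciferase reporter; series mostly up to about 70 µM; nearly all actives have a fitted effect of over 45% in size.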 The method in brief:
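HepG2-AhR-luc (HG2L7.5c1) cells, 4000/well, were preincubated 5 h at 37C, exposed to compound in qHTS format for 24 hr at 37C, then given CellTiter-Fluor for 30 min; viability was read as fluorescence in the reporter wells.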

The target in experiment [7] is Peroxisome proliferator-activated receptor gamma (Homo sapiens) (UniProt P37231). Briefly: qHTS assay to identify small molecule agonists of the peroxisome proliferator-activated receptor gamma (PPARg) signaling pathway (AID 743094; active means well fitted activation curve with a large enough effect in the signal ratio in the repeat runs, not every such curve was filed as active; the % refers to the signal ratio). The method in brief:
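Reporter activation was scored by fluorescence of cleaved LiveBLAzer B/G substrate (1 h, room temperature) in PPARg-bla HEK293H cells previously treated 17 h at 37C with DMSO-dissolved compounds.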

Experiment [8] shares this target. As to the kind of experiment: qHTS assay to identify small molecule antagonists of the peroxisome proliferator-activated receptor gamma (PPARg) signaling pathway (AID 743191; calls by dose curve; further: series mostly up to about 63 µM; nearly all actives have a fitted effect of over 30% in size). The method in brief: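 GeneBLAzer PPARg UAS-bla HEK293H cells carrying a UAS-driven beta-lactamase reporter were plated at 3000 cells/well, preincubated 5 h at 37C, then given compound for 17 h at 37C; LiveBLAzer B/G FRET substrate was read after 1 h at room temperature.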

Experiment [9] can be described thus: qHTS assay for small molecule agonists of the antioxidant response element (ARE) signaling pathway (AID 743202; active means well fitted activation curve with a large enough effect in the signal ratio in the repeat runs, not every such curve was filed as active; the % refers to the signal ratio; further: potency means the concentration at half of the fitted maximal effect). The method in brief:
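Following a 16 h, 37 C exposure of reporter HepG2 cells (ARE-driven beta-lactamase, 2,000 cells/well) to compounds, FRET substrate was applied for 2 h at room temperature and fluorescence intensity recorded.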

The nature of experiment [10]: qHTS assay for small molecule activators of the heat shock response signaling pathway (AID 743210; active means well fitted activation curve with a large enough effect in the signal ratio in the repeat runs, with a control signal flat, not every such curve was filed as active; the % refers to the signal ratio; further: series mostly up to about 63 µM). The method in brief: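 Heat shock element–beta-lactamase HeLa reporter cells; qHTS with compounds for 5 h at 37 C; detection by FRET substrate fluorescence after 2.5 h at RT.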

Structures are written as SMILES. “And” between values parts separate entries of the source, which are not always exact repeats. Equal values may be shown once. Inconclusive results are not listed. The source holds several records for some structures; these can differ, active in one and inactive in another. The source made the active and inactive calls. Unless noted, the call rests on the fitted dose curve; in most records, active means well fitted curve in the direction sought with a large enough effect in the repeat runs; inconclusive means weak or mixed curves; inactive means no such curve, though single readings can be large; an effect the other way counts as inactive or inconclusive.

Aryl hydrocarbon receptor (Homo sapiens), sequence (P35869 whole entry, looked up): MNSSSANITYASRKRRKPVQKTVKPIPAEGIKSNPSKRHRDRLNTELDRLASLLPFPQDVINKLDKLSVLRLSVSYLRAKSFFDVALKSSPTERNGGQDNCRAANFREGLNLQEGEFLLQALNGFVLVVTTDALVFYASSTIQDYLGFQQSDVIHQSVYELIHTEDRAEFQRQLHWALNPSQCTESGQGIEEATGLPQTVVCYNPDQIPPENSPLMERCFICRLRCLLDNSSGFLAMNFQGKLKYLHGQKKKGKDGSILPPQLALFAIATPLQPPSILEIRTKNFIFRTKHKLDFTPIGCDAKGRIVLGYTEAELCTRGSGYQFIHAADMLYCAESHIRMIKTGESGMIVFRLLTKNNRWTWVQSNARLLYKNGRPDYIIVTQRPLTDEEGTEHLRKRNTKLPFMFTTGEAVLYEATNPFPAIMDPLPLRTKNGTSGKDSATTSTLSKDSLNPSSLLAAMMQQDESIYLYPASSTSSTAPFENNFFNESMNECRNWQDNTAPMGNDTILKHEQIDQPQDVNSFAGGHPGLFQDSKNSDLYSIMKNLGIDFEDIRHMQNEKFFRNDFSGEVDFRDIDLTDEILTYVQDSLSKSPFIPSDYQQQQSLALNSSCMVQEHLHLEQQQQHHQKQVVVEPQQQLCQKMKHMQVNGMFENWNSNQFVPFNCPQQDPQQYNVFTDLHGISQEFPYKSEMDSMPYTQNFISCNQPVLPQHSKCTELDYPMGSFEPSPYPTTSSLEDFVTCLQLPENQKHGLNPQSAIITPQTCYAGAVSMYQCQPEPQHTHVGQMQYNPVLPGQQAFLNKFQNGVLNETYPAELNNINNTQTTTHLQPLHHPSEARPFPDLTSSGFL
Peroxisome proliferator-activated receptor gamma (Homo sapiens), sequence (P37231 whole entry, looked up): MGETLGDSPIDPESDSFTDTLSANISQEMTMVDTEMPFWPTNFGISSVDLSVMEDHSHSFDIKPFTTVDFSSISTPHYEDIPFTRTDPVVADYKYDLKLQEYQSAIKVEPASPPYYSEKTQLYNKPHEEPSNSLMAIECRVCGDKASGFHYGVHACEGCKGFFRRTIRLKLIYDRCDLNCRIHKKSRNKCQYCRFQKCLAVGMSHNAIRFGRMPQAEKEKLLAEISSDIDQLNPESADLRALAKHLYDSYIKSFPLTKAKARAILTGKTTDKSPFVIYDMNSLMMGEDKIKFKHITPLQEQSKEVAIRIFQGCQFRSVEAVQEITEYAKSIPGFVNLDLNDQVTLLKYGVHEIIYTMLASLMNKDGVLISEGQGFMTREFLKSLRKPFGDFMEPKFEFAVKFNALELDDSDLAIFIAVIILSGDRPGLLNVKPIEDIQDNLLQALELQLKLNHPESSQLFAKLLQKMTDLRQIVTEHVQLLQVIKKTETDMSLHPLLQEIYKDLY

Consider `O=C1C2(Cl)C3(Cl)C4(Cl)C(Cl)(Cl)C5(Cl)C3(Cl)C1(Cl)C5(Cl)C24Cl` (stereo not given), for which the Potency in experiment [1] was 26.9 µM (active) and 52.2 µM (active); in experiment [3], 38.3 µM (active); in experiment [4] it was 67.5 µM (active) and 58.5 µM (active); in [5], 48.2 µM (active). Besides, the Potency result in experiment [2] was “inactive”.
With `[O-][Cl+3]([O-])([O-])O`, the Potency result in experiment [1], in experiment [6], in [7], in experiment [8], in experiment [3] and in experiment [9] was “inactive” in each case. Besides, the Potency result in experiment [5] and in experiment [10] was “inactive” each time.
As for `O=C(NC(=O)c1ccccc1Cl)Nc1ccc(OC(F)(F)F)cc1`, the Potency result in experiment [1], in experiment [6], in experiment [7], in experiment [8], in experiment [3] and in [4] was “inactive” each time. For the same compound, the Potency entry in experiment [5] and in experiment [10] was “inactive” each time.
With `O=c1c2ccccc2c(=O)c2c1cc(Cl)c1[nH]c3c([nH]c12)c(Cl)cc1c(=O)c2ccccc2c(=O)c13`, the Potency entry in [1], in experiment [6], in experiment [7], in experiment [8], in experiment [3] and in experiment [9] was “inactive” each time. For the same compound, the Potency entry in experiment [4], in experiment [5] and in experiment [10] was “inactive” each time.
For `CCC1COC(Cn2cncn2)(c2ccc(Cl)cc2Cl)O1` (stereo not given), the Potency result in [1], in [6], in experiment [7], in experiment [8], in [3] and in experiment [5] was “inactive” each time. The Potency entry in experiment [10] is “inactive”.
Consider `O.O.O.O=C([O-])[C@H]([O-])[C@@H]([O-])C(=O)[O-].O=C([O-])[C@H]([O-])[C@@H]([O-])C(=O)[O-].[K+].[K+].[Sb+3].[Sb+3]`, for which the Potency entry in experiment [1], in experiment [2], in experiment [3], in [4] and in experiment [5] was “inactive” each time.
On to `O=C1C(Cl)=C(Cl)C(=O)C(Cl)=C1Cl`, for which the Potency in experiment [1] was 10.8 µM (active) and 13.7 µM (active); in experiment [3], 6.92 µM (active); in experiment [4], “inactive and 13.7 µM (active)”. The Potency entry in experiment [6] and in [5] was “inactive” each time.
`O=C(N[C@H]1N=C(c2ccccc2F)c2cccc3c2N(CC3)C1=O)c1cc2ccccc2[nH]1`: the Potency entry in [1], in [3] and in [5] was “inactive” throughout. Besides, the Potency in experiment [2] was 5.31 µM (active).
With `Oc1ccc2[nH]cc(CCCCN3CC=C(c4ccccc4)CC3)c2c1`, the Potency result in [1], in experiment [2], in experiment [4] and in [5] was “inactive” throughout.
Take `O=[N+]([O-])c1cccc2cccc([N+](=O)[O-])c12`: the Potency entry in experiment [1], in experiment [6], in [3], in experiment [4] and in [5] was “inactive” each time. Also, the Potency in experiment [9] was 9.73 µM (active).
For `CSC(=O)c1c(C(F)F)nc(C(F)(F)F)c(C(=O)SC)c1CC(C)C`, the Potency entry in [1], in experiment [3], in [9], in [5] and in [10] was “inactive” in each case.
Turning to `O=c1[nH]c(Cl)c(Cl)cc1Cl`, the Potency entry in [1], in experiment [7], in experiment [3], in experiment [4], in [5] and in [10] was “inactive” each time.
As to `COP(=S)(NC(C)C)Oc1ccc(C)cc1[N+](=O)[O-]` (stereo not given), the Potency entry in [1], in experiment [6], in experiment [7], in experiment [3], in experiment [9] and in experiment [4] was “inactive” each time. In addition, the Potency result in experiment [5] and in experiment [10] was “inactive” in each case.
On to `C=CCBr`, for which the Potency entry in experiment [1], in experiment [6], in [8], in experiment [3], in [4] and in experiment [5] was “inactive” throughout. Further, the Potency result in experiment [10] was “inactive”.
For the compound `C=CC(=C)C`, the Potency result in [1], in [6], in experiment [8], in experiment [3] and in experiment [5] was “inactive” in each case.
Take `[C-]1=CC=CC1.[Cl][Zr+2][Cl].c1cc[cH-]c1`: the Potency result in [1], in experiment [6], in [3], in [9], in experiment [4] and in experiment [5] was “inactive” in each case.
`CO/N=C(/C1=NOCCO1)c1ccccc1Oc1ncnc(Oc2ccccc2Cl)c1F`: the Potency in experiment [1] was 54.4 µM (active); in experiment [9] it was 0.544 µM (active). The Potency entry in [3], in experiment [4] and in experiment [5] was “inactive” in each case.
On to `COCCC#N`, for which the Potency result in experiment [1], in [6], in experiment [7], in experiment [3], in experiment [9] and in experiment [4] was “inactive” each time. Further, the Potency result in experiment [5] and in experiment [10] was “inactive” throughout.
Regarding `CCOP(=S)(NC(C)C)Oc1ccccc1C(=O)OC(C)C` (stereo not given), the Potency result in experiment [1], in [6], in experiment [8], in experiment [3], in experiment [5] and in experiment [10] was “inactive” in each case. Further, the Potency in [9] is 54.5 µM (active).
As for `CCN(CC)CCN1C(=O)CN=C(c2ccccc2F)c2cc(Cl)ccc21`, the Potency result in experiment [1], in experiment [6], in experiment [8], in [3], in experiment [4] and in experiment [5] was “inactive” each time. For the same compound, the Potency result in experiment [10] was “inactive”.
Take `Oc1ccc([C@H]2CNCc3c2ccc(O)c3O)cc1O`: the Potency result in [1], in experiment [6], in experiment [3], in experiment [4], in [5] and in experiment [10] was “inactive” throughout.
Consider `CCCC[N+]1(C)CCCC1` (tested in a mixture with another compound), for which the Potency result in [1], in experiment [6], in experiment [3], in experiment [4], in [5] and in experiment [10] was “inactive” each time.
Turning to `O=S(=O)(NS(=O)(=O)C(F)(F)F)C(F)(F)F`, the Potency entry in experiment [1], in experiment [3], in experiment [4] and in experiment [5] was “inactive” each time.
For the compound `O=C(Nc1ccc(F)cc1F)c1cccnc1Oc1cccc(C(F)(F)F)c1`, the Potency entry in experiment [1], in experiment [6], in [3], in [4] and in experiment [5] was “inactive” in each case.
`N#Cc1c[nH]cc1-c1cccc2c1OC(F)(F)O2`: the Potency result in [1], in [6], in [7], in experiment [3], in experiment [9] and in [4] was “inactive” each time. In addition, the Potency result in experiment [5] and in experiment [10] was “inactive” in each case.
Consider `O=C1C[C@@H]2OCC=C3CN4CC[C@]56c7ccccc7N1[C@H]5[C@H]2[C@H]3C[C@H]46`, for which the Potency result in experiment [1], in [6], in [3], in experiment [5] and in [10] was “inactive” each time.
`CCC(C)c1cccc(C(C)CC)c1O` (stereo not given): the Potency entry in [2], in experiment [6], in [7], in experiment [8], in experiment [3] and in experiment [5] was “inactive” throughout.
Consider `COc1ccc(Cc2nccc3cc(OC)c(OC)cc23)cc1OC`, for which the Potency entry in experiment [1], in experiment [7], in experiment [8], in [3], in experiment [4] and in [5] was “inactive” in each case. The Potency entry in [10] was “inactive”.
For `COP(=S)(OC)Oc1nc(Cl)c(Cl)cc1Cl`, the Potency entry in experiment [1], in experiment [9], in [4], in experiment [5] and in experiment [10] was “inactive” throughout.
As for `CC(C)=CCN1CC[C@@]2(C)c3cc(O)ccc3C[C@@H]1[C@@H]2C`, the Potency result in experiment [1], in experiment [6], in [7], in experiment [8], in experiment [3] and in experiment [4] was “inactive” each time. For the same compound, the Potency result in [5] and in experiment [10] was “inactive” each time.
With `C=CCOC(=O)c1ccccc1N`, the Potency result in experiment [1], in [6], in experiment [8], in [3], in [9] and in experiment [4] was “inactive” each time. The Potency result in experiment [5] and in experiment [10] was “inactive” each time.
Take `CCC[CH2][Sn]([CH2]CCC)([CH2]CCC)[CH2]CCC`: the Potency is 43.3 µM (active) in experiment [1], 19.5 µM (active) in experiment [3] and 15.4 µM (active) in experiment [4]. Also, in experiment [2], the Potency entry is “inactive”.
As for `CCN(CC)C(=O)N[C@@H]1C=C2c3cccc4[nH]cc(c34)C[C@@H]2N(C)C1`, the Potency entry in experiment [1], in [6], in [8], in [3], in experiment [9] and in experiment [4] was “inactive” in each case. For the same compound, the Potency entry in experiment [5] and in experiment [10] was “inactive” each time.

The values above are taken from PubChem BioAssay (Tox21).
